Measurements from PubChem BioAssay AID2733 (National Center for Advancing Translational Sciences (NCATS), 2010).
Inconclusive results are not listed. A call without a number means that no potency is given here. Activity calls are given as the source filed them. Calls follow the shape of the dose curve; as a rule, active = well fitted inhibition curve with a large enough effect; inconclusive = small, poorly fitted or top-dose-only effect; inactive = flat fitted curve, though single readings scatter.

Assay: High Content Assay for Compounds that inhibit the Assembly of the Perinucleolar Compartment: PC3M Cytotoxicity
From the text: High Content Assay for Compounds that inhibit the Assembly of the Perinucleolar Compartment
NIH Chemical Genomics Center [NCGC]
NIH Molecular Libraries Probe Centers Network [MLPCN]
Assay Submitter (PI): Sui Huang, Northwestern University, Feinberg School of Medicine, Cell and Molecular Biology, Chicago, Illinois.
The perinucleolar compartment (PNC) is a non-membrane-bound nuclear subdomain that is associated with but structurally distinct from the nucleolus. The PNC is a heritable trait, in which the number of PNCs per cell in daughter cells often mimics that of their mother cells. The PNC is heterogeneous in shape, is stable through interphase, disassembles during mitosis, and reassembles in early G1. The PNC is concentrated with newly synthesized RNA polymerase III (pol III) RNAs (MRP RNA, RNAse P H1 RNA, hY RNAs[hY1, 2, 5], Alu RNA, and SRP [7SL] RNA) and RNA binding proteins (nucleolin, PTB, CUG-BP, KSRP, Raver1, Raver2, and Rod).
Extensive in vitro studies have shown that the PNC is unique to tumor cells and preferentially forms in tumor cells derived from solid tissues. […]
5. Luminescencent signal was detected on a Viewlux CCD based imager (PerkinElmer) with a clear filter and a 30 second integration time. […]

Row | SMILES | Potency
1 | Cc1c2ccncc2c(C)c2c1[nH]c1ccccc12 | 31.6 µM (active)
2 | Cc1ccc(C(O)(C(=O)NNC(=O)CN2CCN(C)CC2)c2ccc(C)cc2)cc1 | inactive
